The nature of test [1]: NCI Yeast Anticancer Drug Screen. Data for the rad50 strain (AID 155).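 Note: 0% = growth of vehicle-only cultures of the same strain.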 The settings on record: S. cerevisiae rad50 strain growth inhibition; at 50.0 µM; stronger effect = higher value. A digest of the protocol:
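Vehicle-treated cultures provide the reference for the growth inhibition reported for compound-exposed, repair-deficient yeast.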

Test [2] is described as follows: NCI Yeast Anticancer Drug Screen. Data for the mec2-1 strain (AID 157). Particulars: S. cerevisiae mec2-1 strain, at 50.0 µM, stronger effect = higher value. A digest of the protocol: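 Yeast mec2-1 mutant treated with compound. Readout: growth inhibition vs vehicle controls.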
Test [3] in a line: NCI Yeast Anticancer Drug Screen. Data for the sgs1 mgt1 strain (AID 161).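 Note: 0% = growth of cultures given vehicle only.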 Particulars: S. cerevisiae sgs1 mgt1 strain, at 50.0 µM, stronger effect = higher value. Put shortly: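 Mutant yeast exposed to compound; growth scored against vehicle-only wells.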
A short description of test [4]: NCI Yeast Anticancer Drug Screen. Data for the cln2 rad14 strain (AID 165).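 Note: 0% = growth equal to vehicle treated cultures.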 The settings on record: S. cerevisiae cln2 rad14 strain, at 50.0 µM, stronger effect = higher value. A digest of the protocol: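 cln2 rad14 yeast strain; compound exposure; growth inhibition read vs vehicle controls.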
Test [5] can be described thus: NCI Yeast Anticancer Drug Screen. Data for the bub3 strain (AID 167). The settings on record: S. cerevisiae bub3 mutant strain, at 50.0 µM, stronger effect = higher value. Put shortly:
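Mutant yeast screening strain plus compound; vehicle-treated cultures serve as the 0% inhibition reference.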

A short description of test [6]: NCI Yeast Anticancer Drug Screen. Data for the mlh1 rad18 strain (AID 175). Particulars: S. cerevisiae mlh1 rad18 strain growth inhibition; at 50.0 µM; stronger effect = higher value. A digest of the protocol:
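Yeast w/ defined DNA-repair lesions; compound exposure; growth vs vehicle controls → % inhibition.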

Compounds without any hit were thinned out: in the full panel of roughly 79,000, 15% have a hit. Unmarked numbers belong to inactive results. Active and inactive are the calls of the source. Cut-off read from the data, not from the text of the source: active = growth inhibition above about 70%; inactive = the rest.

As for `CC(C)O/N=C/c1cc(NC(=S)OC(C)C)ccc1Cl`, the growth inhibition in test [1] is 2.35%; in test [2], -8.75%; in test [3], 11.1%; in test [4], -4.8%; in test [5], -10.9%; in test [6], -57.5%.

`CCCCCC(O)(CCCCC)CCCCCCCCC1=C(O)c2ccccc2C(=O)C1=O`: the growth inhibition was -17.7% in test [1]; -18.6% in test [2]; -0.15% in test [3]; 5.75% in test [4]; 1% in test [5]; -79.2% in test [6].

Regarding `C[N+](C)(CCNC(=O)c1cccc2cc3ccccc3nc12)Cc1ccc([N+](=O)[O-])s1`, the growth inhibition was -13.4% in test [1]; -37.2% in test [2]; -12.7% in test [3]; 4.1% in test [4]; -40% in test [5]; -36.7% in test [6].

`CCOc1cc2c(cc1O)/C(=N/NS(=O)(=O)c1ccc(C)cc1)C[C@@H]1[C@@H]2CC[C@]2(C)[C@@H](O)CC[C@@H]12`: the growth inhibition in test [1] is 33.9%; in test [2] it was 26.9%; in test [3], 4.05%; in test [4] it was 35.4%; in test [5], 14.1%; in test [6] it was 4.4%.

As to `COC(=O)C(/C(=N/NC(N)=O)C(=O)Nc1ccc(C)cc1)c1nc2ccc([N+](=O)[O-])cc2[nH]c1=O` (centres undefined), the growth inhibition in test [1] is 22.1%; in test [2] it was 26.3%; in test [3], 0.45%; in test [4], -48.4%; in test [5], -11%; in test [6], 42.8%.

For `CC1=C2NCN(C)N=C2C(C#N)(C#N)C1(C#N)C#N`, the growth inhibition is 24% in test [1]; 35.4% in test [2]; -15.3% in test [3]; 2.25% in test [4]; -12.2% in test [5]; -13.1% in test [6].

As to `N#Cc1n[nH]n(-c2ccccc2)c1=O`, the growth inhibition in test [1] is -26.3%; in test [2], -10.8%; in test [3] it was 17.3%; in test [4], -11.7%; in test [5], -21%; in test [6], -13.7%.

Regarding `COc1ccc2nc(N/N=C/c3ccc(C)s3)cc(C)c2c1`, the growth inhibition is 22.3% in test [1]; -1.75% in test [2]; 15.6% in test [3]; 24.4% in test [4]; 0.7% in test [5]; 24.6% in test [6].

For the molecule `OCc1ccccc1OC1OC(CO)C(O)C(O)C1O` (centres undefined), the growth inhibition in test [1] was 18.5%; in test [2], 2.6%; in test [3] it was 16.4%; in test [4], -0.45%; in test [5], 21.6%; in test [6] it was -50.9%.

Regarding `O=C1CC(c2ccccc2)NCCCCN2CC(CN1)C(C(O)c1ccccc1)C2=O` (centres undefined), the growth inhibition in test [1] was -20.4%; in test [2], -34.8%; in test [3] it was -39.4%; in test [4], 8.95%; in test [5], -44.6%; in test [6], -49%.

As to `CC(=O)C(/C=N/C(N)=O)=C(/C)O`, the growth inhibition is 5.4% in test [1]; -7.5% in test [2]; 3.75% in test [3]; 2.75% in test [4]; -2.3% in test [5]; 2.55% in test [6].

Regarding `CC1CC(=O)N(N(C)C)C(C#N)(C#N)C1(C#N)C#N` (centres undefined), the growth inhibition is 24.4% in test [1]; 30.6% in test [2]; 11.2% in test [3]; 17.5% in test [4]; 0.8% in test [5]; 80.5% (active) in test [6].

On to `O=C(Nc1cccc(NC(=O)C(=O)C2CCC3=C(Sc4ccccc4N3)C2=O)n1)C(=O)C1CCC2=C(Sc3ccccc3N2)C1=O` (centres undefined), for which the growth inhibition is 2.5% in test [1]; 13.8% in test [2]; 3% in test [3]; 5.2% in test [4]; 29.9% in test [5]; 1.2% in test [6].

`Cc1ccc(NC(=O)/C(Cc2cc(=O)oc3cc(O)ccc23)=N\NC(C)(C)C)cc1C`: the growth inhibition in test [1] was -3.95%; in test [2], -10.3%; in test [3], -21.9%; in test [4] it was -33.9%; in test [5] it was -17.9%; in test [6], -3.5%.

For `CC(C)=CCc1cc(C2COc3cc4c(c(O)c3C2=O)C=CC(C)(C)O4)c(O)cc1O` (centres undefined), the growth inhibition in test [1] is 91.3% (active); in test [2], 93% (active); in test [3], 92% (active); in test [4] it was 90.9% (active); in test [5], 91.6% (active); in test [6] it was 88% (active).

For the molecule `COc1c(OC)c(OC)c2c(c1OC)c(=O)c1ccccc1n2C`, the growth inhibition in test [1] is 12.6%; in test [2] it was 22.9%; in test [3] it was 30.8%; in test [4], 18.8%; in test [5], 14.4%; in test [6] it was -42.2%.

As for `O=C(NC1=NC2C=CC([N+](=O)[O-])=CC2S1)C(=O)Nn1c(=S)[nH]c2ccccc2c1=O` (centres undefined), the growth inhibition in test [1] is 6.8%; in test [2] it was -14.9%; in test [3] it was 20.2%; in test [4] it was 10.8%; in test [5], 20.7%; in test [6], 24.1%.

Regarding `CO/C(N)=C(\C#N)N=Cc1ccc2ccccc2c1`, the growth inhibition in test [1] is 30.9%; in test [2], 14.3%; in test [3] it was 13.6%; in test [4], 19.1%; in test [5], 16.7%; in test [6], 40.5%.

On to `Cc1ccc(C)c(NC(=O)/C(=N\N)C(c2cnc3ccc([N+](=O)[O-])cc3n2)[N+](=O)[O-])c1` (centres undefined), for which the growth inhibition in test [1] was 42.5%; in test [2], 27.2%; in test [3], 6.75%; in test [4], -35.2%; in test [5], 32.2%; in test [6], 28.6%.

The values above are taken from PubChem BioAssay (NCI).
